Data taken from ChEMBL document CHEMBL4513216, “Probing the Open Global Health Chemical Diversity Library for Multistage-Active Starting Points for Next-Generation Antimalarials” (ACS Infect Dis, 2020).
Hit rate of the full screen: of about 69,000 compounds, about 8,600 (12%) showed an effect of 50% or more. Many of the other results were omitted from the sample, so strong results are more common in it than they were.

tested on: Plasmodium berghei; experiment: Screen against P. berghei liver stage (PbLuc), transformed with Luciferase, at 10uM; format: functional, HepG2; settings: tested at 10 uM

| Structure (SMILES) | INHIBITION [%] |
| --- | --- |
| CS(=O)(=O)NCc1cncc2c1CCN(C(=O)c1ccccn1)C2 | 16.4 |
| CCNC(=O)CCc1c(C)nc2cc(O)nn2c1C | 55.9 |
| CCCc1cc(C(=O)N2C[C@H](O)[C@@H](N3CCCC3)C2)ccn1 | 55.2 |
| O=C(NCC(F)(F)F)NC1CCCc2c1cnn2CCO (stereo not given) | 37.1 |
| N#CCCN(CC1CCCO1)C(=O)c1ccc2nonc2c1 (stereo not given) | 2.59 |
| CC(C)N(Cc1ccccc1)Cc1csc(-c2ncccn2)n1 | -50.2 |
| O=C(NCCn1ccnc1)N1CCCC1c1ccncc1 (stereo not given) | 31.9 |
| Cc1cc2c(=O)n3c(nc2s1)CCN(Cc1c[nH]cn1)CC3 | 23.2 |
| Cc1ccc2nc(C(=O)N3C[C@@H](C(=O)O)[C@H](c4cccnc4)C3)cn2c1 | -10.1 |
| N#CCCN(Cc1cccnc1)C(=O)c1ccc(-n2cnnn2)cc1 | 18.6 |
| O=C(NC1CCCC1)c1cnn2c(-c3ccco3)ccnc12 | -16.4 |
| CN1Cc2[nH]nc(COCC3CC3)c2C1 | -44.9 |
| CN(C)[C@@H]1CN(C(=O)c2ccc(C#N)cc2)[C@@H]2CCCO[C@H]12 | -73.3 |
| CCc1cn[nH]c1C1CCN(c2cc(C)c3cc(OC)ccc3n2)CC1 | 26.6 |
| Nc1nc2c(c3c1C(=O)NC3=O)CCC2 | 41.9 |
| CC(C)OCCN1CCN(c2ccc(CN(C)C)cn2)CC1 | 25.4 |
| Cn1cnc(NC(=O)C2CC(=O)N(c3cccc(F)c3)C2)n1 (stereo not given) | 6.448 |
| CNC(=O)c1cc2c(nc1NCC1CC1)CCN(c1ccncn1)CC2 | 32.4 |
| CC(=O)N1CCC2(C=C(C(=O)NC3CC3)c3ccccc32)CC1 | -25.8 |
| CC(=O)N1CCN(CCNS(=O)(=O)c2c(F)cccc2F)CC1 | 31.6 |
| Oc1cc(C2CCCCN2Cc2cccs2)nc(-c2ccncc2)n1 (stereo not given) | 19.25 |
| CC(C)(C)c1nnnn1CC(=O)N(CCC#N)c1ccccc1 | 65.6 |

| Structure (SMILES) | INHIBITION [%] |
| --- | --- |
| CC(=O)Cc1c(C)nn(-c2cncc(C(N)=O)c2)c1C | -27.5 |
| Cc1nc(N2CCC(C(O)c3nccn3C)CC2)c2nc(C)oc2n1 (stereo not given) | 42.1 |
| Cc1nn(C)c(N(C)C)c1CNCc1cccnc1N(C)C | -17.4 |
| CN1CCOC(CNCc2coc(-c3ccc(Cl)cc3)n2)C1 (stereo not given) | 33.7 |
| CCc1nc(CN2CCCN(C(=O)c3c(C)noc3C)CC2)cs1 | 28.7 |
| Cc1cc(N(Cc2cccs2)C2CC2)n2nc(C(F)(F)F)nc2n1 | 26.6 |
| COCc1ncn2c1CN(S(=O)(=O)c1ccc(C)cc1)CC2 | 80.3 |
| O=S(=O)(NC1CCC12CCN(CC1CCOCC1)CC2)c1ccccc1 (stereo not given) | 36.4 |
| O=S(=O)(CC1CCCN1S(=O)(=O)C1CC1)c1ccccc1 (stereo not given) | 7.77 |
| O=C(N1CCOCC1)[C@@]12CCO[C@@H]1CCN(CC1CCCCC1)C2 | 24.5 |
| COCCN1CCC(CN(CC2CCCO2)C(=O)C2CCOCC2)CC1 (stereo not given) | 29.9 |
| COC(=O)c1ccc(Cn2nc(C)cc2C)cc1 | -60.4 |
| Cc1ccc(N2CCC(c3[nH]ncc3Cc3ccccc3)CC2)nn1 | 49.2 |
| CCc1ccc(C(CNC(=O)c2c(C)noc2C)N(C)C)cc1 (stereo not given) | 58.9 |
| NC1CCN(C(=O)c2cnc(Cc3c(Cl)cccc3Cl)nc2O)C1 (stereo not given) | 51.3 |
| CC(C)N1[C@@H](C(=O)NCC2CC2)C[C@@H]2CN(Cc3ccco3)C[C@@H]21 | -11 |
| O=C(NC[C@H]1OC[C@@H](NC2CCNCC2)[C@@H]1O)C1CCCC1 | 24.5 |
| c1ncn(CC2CCCCN2Cc2csc(-c3ccsc3)n2)n1 (stereo not given) | -58.7 |
| CC(C)NC(=O)N1CCN(CC2CC2)CC2(CNC(=O)C2)C1 (stereo not given) | 69.6 |
| CNc1cc(C2CN(C(=O)c3cnn(C)c3)CCO2)nc(C)n1 (stereo not given) | 25.8 |
| CC1CCN(C(=O)[C@@H]2CC[C@@H]3[C@@H](CCN3c3ncc(F)cn3)O2)CC1 | 62.4 |
| CCOCCN1CCN(Cc2cccc(C(=O)N(C)C)c2)CC1CC (stereo not given) | 25.6 |

| Structure (SMILES) | INHIBITION [%] |
| --- | --- |
| Cc1nn(CC(=O)Nc2ccon2)c(C)c1Br | 40.8 |
| CC(=O)NCC1CCCN(C(=O)Cc2c(C)noc2C)C1 (stereo not given) | -4.12 |
| COc1ccc(OC)c(NC(=O)CSc2ccc3nncn3n2)c1 | 7.25 |
| COc1cncc(-n2ccnc2-c2ccc(C(=O)O)s2)c1 | 14.6 |
| Cc1ccc(C(NC(=O)CN2CCc3c(ncn3C)C2)C2CC2)cc1 (stereo not given) | 6.99 |
| O=c1c2cccc(F)c2ncn1CCN1CCNCC1 | -74 |
| CC(C)Nc1nc2c(cc1C(=O)NCC1CC1)CCN(S(C)(=O)=O)CC2 | -39.1 |
| O=C(NCC1CC1)[C@H]1CC[C@@H]2[C@@H](CCN2Cc2ccoc2)O1 | 26.8 |
| CCCC(=O)N1Cc2ccccc2CC2(CCN(C)C2)C1 (stereo not given) | 40 |
| C=C(Cl)CN(C)C1CCN(CCc2ccccn2)CC1 | 35.9 |
| CC(C)(C(=O)O)S(=O)(=O)c1ccc(Br)cc1 | 4.82 |
| CNc1nc(C(=O)N2CCC3(CCCN(CC4CC4)C3=O)C2)cs1 (stereo not given) | 21.2 |
| CN(Cc1ccco1)Cc1ccccc1CNC(=O)c1c[nH]nn1 | -1.28 |
| CC(=O)Nc1nc(C2CCCN(C(=O)CN(C)C)C2)cs1 (stereo not given) | 8.72 |
| Cc1cccnc1C(=O)N1CCCC(Cc2cncc3ccccc23)C1 (stereo not given) | -63.5 |
| CC(C)n1ccnc1Cn1ccc2ncccc2c1=O | -9.91 |
| CSCc1noc(CNC(=O)C2CCN(C(=O)C3CCCC3)CC2)n1 | -26 |
| NC1CCN(S(=O)(=O)c2ccc(C(=O)N3CCSCC3)cc2)C1 (stereo not given) | 2.49 |
| O=C(NC1CC1)C1CCCN(c2cccc(C(F)(F)F)n2)C1 (stereo not given) | -28.8 |
| CCC(=O)N1CCc2onc(CNS(C)(=O)=O)c2C1 | 69.3 |
| CS(=O)(=O)N1CCCC12CCCN(C(=O)c1ccc3[nH]ccc3c1)C2 (stereo not given) | 57.9 |
| CCS(=O)(=O)N1CCC2(CC1)c1ncc(-c3cccnc3)n1CCN2C | 24.9 |

| Structure (SMILES) | INHIBITION [%] |
| --- | --- |
| Cc1cc(C)cc(N2CCN(C(=O)CCN3C[C@H]4CC[C@@H]3C4)CC2=O)c1 | 22.1 |
| Cc1ccc(C(=O)N(C)CCOc2ccccc2F)c(=O)[nH]1 | -10.3 |
| O=C(Nc1cccnc1)[C@@H]1CCO[C@@H]2CCN(Cc3cccnc3)C[C@@H]21 | 12.7 |
| Nc1nc(NCCO)cc(N2CCc3c([nH]c4ccccc34)C2)n1 | 78.5 |
| CCc1nnc(Nc2cccc(C3CCN(C(=O)CO)CC3)n2)s1 | 11.1 |
| Cc1cc(CN2CCc3nc(C(C)C)nc(O)c3CC2)c(C)s1 | 62.9 |
| COc1ccc(OC)c(-c2nc(CN(C)Cc3nonc3C)c(C)o2)c1 | -28 |
| CCc1ccc(N2CCC(NS(=O)(=O)N(CC)CC)CC2)cc1 | 53.4 |
| Cc1[nH]ccc1C(=O)N1CCOCC12CCCC2 | 19.3 |
| CCn1c(NCc2ccccn2)nc2c(C)nn(C)c2c1=O | 18.4 |
| O=C1COc2cc(C(=O)NS(=O)(=O)c3ccc(F)cc3F)ccc2N1 | 33.3 |
| CCN1CCN(C(C)CNC(=O)Nc2nc3ccccc3s2)CC1 (stereo not given) | 59.4 |
| O=C(c1cccc2c1OCO2)N1CCC(N2CCCC2)CC1 | -17.4 |
| CC(C(=O)N1CCN(c2ncccn2)CC1)n1cncn1 (stereo not given) | 10 |
| Cc1ccc(C)c(S(=O)(=O)NC(=O)c2ccc(C)[nH]c2=O)c1 | 52.3 |
| O=C(CCCn1cncn1)NC1CCc2nccn2C1 (stereo not given) | 62.1 |
| CC(=O)N1CCC(C(=O)NC(C)c2cccc(OC(F)F)c2)CC1 (stereo not given) | 58.3 |
| O=C(NCCc1ccccc1)NCCN1CCC(c2cccs2)CC1 | 38 |
| CCOC(=O)CC(C)Nc1nc(C(C)(C)C)nc2c1cnn2C (stereo not given) | 46.4 |
| CC(=O)N1CCC(C(=O)N2CCCC(Cc3cccc(C)n3)C2)CC1 (stereo not given) | -18.9 |
| CC(C1CCN(Cc2c(Cl)cncc2Cl)CC1)N1CCN(C)CC1 (stereo not given) | 51.3 |
| Cc1cccc(CN2C(=O)OCC2CO)c1F (stereo not given) | -21.8 |

| Structure (SMILES) | INHIBITION [%] |
| --- | --- |
| c1cnc(N2CC3(CCN(Cc4ccncc4)C3)C2)nc1 | 11.3 |
| CCOC(=O)CNC(=O)C1OC(c2ccccc2)=NN1C(C)=O (stereo not given) | -19.1 |
| Cc1c(CNS(=O)(=O)c2cccc(COC(C)C)c2)cnn1C | 57.5 |
| COc1ccc(-c2nc(C(=O)NCC3CCOC3)cs2)cc1OC (stereo not given) | 34.7 |
| Cc1nn(C)c(C)c1C1CCCN1Cc1nc2ccccc2c(=O)[nH]1 (stereo not given) | -33.7 |
| c1ccc(CCN2CCN(c3ncnc4[nH]ccc34)CC2)cc1 | 33 |
| COc1cc(N2CCN(CC3CC3)c3nc(C)ccc3C2)ncn1 | 69.3 |
| Cc1cnn(C2CCCN(C(=O)c3ccc4c(c3)CCC4)C2)c1 (stereo not given) | 40.2 |
| Cc1cc(C)c2c(NC(C)c3nncn3C3CCCC3)ncnc2n1 (stereo not given) | 35.1 |
| CSCC(CCO)NC(=O)c1cccc(Cl)c1F (stereo not given) | 36.4 |
| Cc1cc(NC(=O)C2CCN(c3ncccc3C#N)CC2)no1 | 50.1 |
| CN(CC(F)(F)F)C(=O)c1ccc(F)c(NS(C)(=O)=O)c1 | -43.5 |
| O=C(c1ccncc1)N1CCC(Oc2cccc(C(F)(F)F)c2)CC1 | 10.5 |
| O=C(CCCc1nnc(-c2ccccc2)o1)N1CCC1 | 28.8 |
| COc1ccccc1C(O)CNC(=O)Nc1ccccn1 (stereo not given) | 35.9 |
| C=C(C)Cn1cc(C(N)=O)nc1C1CC1 | -6.67 |
| Cc1nccc(C2CCCCN2Cc2cccc(F)c2)n1 (stereo not given) | 43.6 |
| COc1cc(CNC(=O)c2cc(S(C)(=O)=O)ccc2C)ccn1 | 1.51 |
| Cc1cc(C)nc(N2CCOC(c3cc(CCO)[nH]n3)C2)n1 (stereo not given) | 2.99 |
| Fc1ccccc1CNc1ccnc(C2CCNCC2)c1 | 26.7 |
| CC(=O)Nc1nc(-c2ccc(F)cc2)c[nH]1 | 63.6 |
| O=C1CC(NCc2ccncc2)CN1Cc1cccc(F)c1 (stereo not given) | 63.5 |
